The values below come from ChEMBL document CHEMBL4513216, “Probing the Open Global Health Chemical Diversity Library for Multistage-Active Starting Points for Next-Generation Antimalarials” (ACS Infect Dis, 2020).

Hit rate of the full screen: of about 68,000 compounds, about 2,700 (4%) showed an effect of 50% or more. The entries come from a sample that favours strong results as a whole.

The test system of this assay is Plasmodium berghei. The assay can be described thus: Screen against P. berghei liver stage (PbLuc), transformed with Luciferase, at 2uM. Format: functional, HepG2. The settings on record: tested at 2 uM.
With `O=S1(=O)COCCN1Cc1ccc(Cl)c(Cl)c1`, the INHIBITION was determined as -31.95%. The same measure for `COc1c(Cl)cc(C(=O)NCCNc2ncccn2)cc1Cl`: 21.97%. As for `CN(Cc1ccsc1)C(=O)c1n[nH]c(N)c1-c1ccccc1`, the INHIBITION was determined as 8.75%. With `CCn1nc(C)c2ncnc(N3CCCC(C)C3)c21` (configuration not stated), the INHIBITION was determined as 73.48%. Regarding `O=C(c1ccc(F)c(F)c1)N1CCC[C@]2(C[C@@H](OCC3CC3)CO2)C1`, the INHIBITION is 13.04%. The same measure for `OC1CCN(Cc2c(-c3ccco3)[nH]c3ncccc23)CC1`: 8.09%. The same measure for `CCOC1CCN(CC(=O)Nc2oc(C)c3c(C)n[nH]c(=O)c23)CC1`: 52.52%; for `CC(C)c1nc(C2CCCN(C(=O)c3cccc4c3OCO4)C2)no1` (configuration not stated): 17.59%. The same measure for `Cc1cc(O)cc(=O)n1CCCC(=O)Nc1n[nH]c2cc(Br)ccc12`: -14.65%; for `Cc1noc(C(C)N2CCN(CCOCC(F)(F)F)CC2)n1` (configuration not stated): 36.95%.

On to `CN1C(=O)CCC12CCC(NCc1ccsc1)CC2` (configuration not stated), for which the INHIBITION was determined as 51.81%. The same measure for `CS(=O)(=O)N1CCC2(CCCN(CCCc3ccccc3)C2=O)C1` (configuration not stated): -57.67%; for `Cc1nc(-c2ccccc2)nc2c1CCN(Cc1nccn1C)CC2`: 3.18%; for `COc1ccc2c(C)c(C(=O)NC3CCN(S(C)(=O)=O)CC3)oc2c1`: 11.9%. Regarding `CCC[C@@H]1CN(C(=O)Cc2sc(C)nc2C)C[C@H]1C(=O)O`, the INHIBITION is 53.55%. The same measure for `Cc1cc(CS(=O)(=O)NC2CCCCC2)on1`: 35.46%. The same measure for `Cc1cc(C(=O)NC(CC(C)C)C(=O)Nc2cc[nH]n2)c(C)o1` (configuration not stated): -36.72%; for `Cc1cccc(CN2CC[C@@H]3[C@@H]2CCN3C(=O)c2cnoc2C)n1`: -15.6%; for `O=C(N1CCc2ccccc2CC1)C1(O)Cc2ccccc2C1`: 32.93%. The value for `Cc1cccc(C2CCCN2C(=O)CN(C)S(C)(=O)=O)c1C` (configuration not stated) was -73.81%; that for `CNC(=O)CCS(=O)(=O)Cc1cc(Cl)c2c(c1)OCCCO2` was 19%; that for `O=C(NC1CCN(c2ccccc2Br)C1)c1c[nH]nn1` (configuration not stated) was 53.81%.

`CC(C)Cc1cc(NC(=O)c2ccc(=O)[nH]n2)n(C)n1`: the INHIBITION is -19.76%.

Regarding `CN(C)CCOc1ccccc1N1CCN(C(=O)C(C)(C)C#N)CC1`, the INHIBITION was -4.91%. The value for `CN(Cc1ccco1)C[C@H]1OC[C@@H]2CCN(Cc3cccs3)C[C@@H]21` was -2.83%. The value for `Cc1cccc(-n2nc(CC(C)C)nc2CCC(=O)N(C)C)c1` was 8.13%; that for `Cc1nc(N2CCOCC2)nc2c1CCN(C(=O)NC1CCCC1)CC2` was 51.57%. Turning to `Cc1ccc(-c2noc(CN3CC(n4cc(C)cn4)C3)n2)cc1`, the INHIBITION is recorded as -21.39%. Turning to `COc1ncccc1CNC(=O)c1cc(C)on1`, the INHIBITION was -18.38%. As for `COc1ccc2c(c1)OCC(CNC(=O)c1ccncc1)C2` (configuration not stated), the INHIBITION is reported as 31.38%.

Regarding `Cn1cc(CN2CCO[C@@H]3CN(Cc4ccoc4)C[C@@H]3C2)cn1`, the INHIBITION is recorded as -0.35%. The value for `COC(=O)N1CCc2ccc(NC(=O)c3cn(C)nn3)cc2C1` was 41.44%. The value for `CCN(CC)C(=O)c1cc(Br)cc(S(=O)(=O)N2CCOCC2)c1F` was 0.48%. The value for `CN1CCO[C@@H]2CN(C(=O)Cc3cccs3)CC[C@@H]2C1` was 52.96%; that for `Cc1cccc(CN2C[C@@H]3COC[C@]3(CNC(=O)C3CC3)C2)c1` was -2.81%; that for `CCN(CCn1cccn1)Cc1nc(-c2ccc(F)cc2)oc1C` was -11.66%. In the case of `CC(C)CNC(=O)CN1CCCC(c2ccc(C(=O)O)cc2)C1` (configuration not stated), the INHIBITION worked out at 50.67%.

For the molecule `CC(C)(C)c1ccc(-n2ncc3c2CCCC3N)cc1` (configuration not stated), the INHIBITION is 46.95%.

Consider `COC(=O)N1CCC(Oc2ccc(C(=O)NCCN(C)C)cc2Cl)CC1`, for which the INHIBITION was found to be 30.62%.

`CCC(C)CNCC1(S(C)(=O)=O)CCOCC1` (configuration not stated): the INHIBITION was 10.03%.

Turning to `CCn1cc(Cl)c(C(=O)NCCCO)n1`, the INHIBITION amounted to 12.84%. The value for `CC(C)(C)c1ncc(CNCC2CCCn3ccnc32)s1` (configuration not stated) was 52.98%; that for `O=C(Nc1cc(F)ccc1OCC1CCCO1)c1ccoc1` (configuration not stated) was -27.04%. On to `Cc1ccsc1C(=O)N(C)Cc1ccncc1`, for which the INHIBITION is on record as -32.02%. The value for `CN(Cc1ccccc1)CC1(O)CCCN(CC(C)(C)C)C1=O` (configuration not stated) was 16.64%; that for `CC(C)CCc1nc(CN2CCOC(Cn3cncn3)C2)cs1` (configuration not stated) was 7.13%; that for `O=C1N(Cc2ccccn2)C[C@H]2CN(C3CCOCC3)CCN12` was -8.59%. The value for `O=C1O[C@@H]2CN(c3ncccn3)C[C@@H]2N1CCCc1ccc(F)cc1` was 17.48%; that for `CN(C)CC(=O)N1CCc2sc(C(=O)N3CCN(C)CC3)cc21` was 34.93%. Regarding `Cc1nc(N2CCN(S(C)(=O)=O)CC2)cc(-n2cnc(C)c2C)n1`, the INHIBITION worked out at 43.32%.

With `CC(C)CCN1C[C@@H]2OCCN(c3ncc(F)cn3)[C@@H]2C1`, the INHIBITION is reported as 29.74%. The same measure for `CCn1ccnc1CN1CCN(Cc2ccc(C#N)cc2)CC1`: 71.23%; for `COCCC1(CO)CCCN(Cc2ccncc2)C1` (configuration not stated): 10.53%.

As for `CCC(C)(C)NC(=O)COC(=O)c1cc(C)ccc1NC(=O)N(C)C`, the INHIBITION came out at 60.64%. Take `C=C(C)CN1CCC(NC(=O)c2scnc2C)CC1`: the INHIBITION is listed as -7.13%. As for `Cc1cnn(C2CCCN(C(=O)c3ccc(NC4CC4)nc3)C2)c1` (configuration not stated), the INHIBITION is reported as 72.31%. Consider `CS(=O)(=O)c1ccc(C(=O)N2CCCC(n3cncn3)C2)o1` (configuration not stated), for which the INHIBITION is -15.41%. Turning to `COc1ccc(OC2CCN(C(=O)c3ccc(C)[nH]c3=O)CC2)cc1`, the INHIBITION was 11.95%. Consider `Cc1ncc(CNCCO)c2cc(C(=O)c3ccc(Br)cc3)oc12`, for which the INHIBITION came out at 29.19%. The same measure for `Cc1ccc(C)c(C(=O)Nc2ccc(OC3CCN(C)CC3)cc2)c1`: 29.71%. The same measure for `Cn1nc(Br)c2c(NCCN)ncnc21`: 60%. The value for `COc1ccc2c(c1)CCCN2Cc1nc2c(cnn2C)c(=O)[nH]1` was -70.71%; that for `O=S(=O)(CCNC1CCc2ncnn2C1)c1ccccc1` (configuration not stated) was 11.18%.

For the molecule `CCOc1ccc(S(=O)(=O)N(CCOC)Cc2ccoc2)cc1F`, the INHIBITION came out at 21.37%. The value for `COc1ccccc1OCCCc1cncc(C(N)=O)c1` was -69.92%; that for `CCOCC1CN(c2ccncn2)Cc2cnn(CC)c21` (configuration not stated) was 32.69%. For the molecule `CCN(CCCN1CCOCC1)C(=O)c1cnn(CC)c1`, the INHIBITION worked out at 35.54%.
